Rows were chosen to be rich in hits. Some 2.6% of all compounds tested hit in one or more screens of this group.
DRV1 agonist = agonists of human resolvin D1 receptor DRV1 (GPR32); activation, % at 76.9 µM; CHO-K1 GPR32 beta-arrestin PathHunter luminescence, 90 min; zero percent set by DMSO-only wells; O75388; actives 2.5% (n = 48,000);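 active means activation of at least 60% and not above a set upper limit, about 1 call in 100 departs from these limits; inconclusive means activation of 40% to 60%, or above that upper limit; inactive means activation under 40%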; further: 0% is about no effect
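Beta-arrestin recruitment read-out: luminescence from complemented beta-Gal in CHO-K1 GPR32 PathHunter cells, measured 1 h after detection reagent at ambient temperature following 90 min compound exposure at 37 °C; DMSO served as basal (EC0) control.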
GALC G270D up = enhancers of human galactocerebrosidase G270D mutant activity in cells. P54803. 145M-Twi-hGALC-G270D cells (Twitcher mouse brain line with human GALC G270D), HMU-beta-Gal fluorescence, 48 h. Potency, µM (highest dose often 57.5 µM), hits mostly activators. actives 0.1% (n = 45,000). AID 1159614; further: potency means the concentration at half of the fitted maximal effect; 0% is about no effect; nearly all actives have a fitted effect of over 65% in size
Target sequence (P54803 whole entry G286D): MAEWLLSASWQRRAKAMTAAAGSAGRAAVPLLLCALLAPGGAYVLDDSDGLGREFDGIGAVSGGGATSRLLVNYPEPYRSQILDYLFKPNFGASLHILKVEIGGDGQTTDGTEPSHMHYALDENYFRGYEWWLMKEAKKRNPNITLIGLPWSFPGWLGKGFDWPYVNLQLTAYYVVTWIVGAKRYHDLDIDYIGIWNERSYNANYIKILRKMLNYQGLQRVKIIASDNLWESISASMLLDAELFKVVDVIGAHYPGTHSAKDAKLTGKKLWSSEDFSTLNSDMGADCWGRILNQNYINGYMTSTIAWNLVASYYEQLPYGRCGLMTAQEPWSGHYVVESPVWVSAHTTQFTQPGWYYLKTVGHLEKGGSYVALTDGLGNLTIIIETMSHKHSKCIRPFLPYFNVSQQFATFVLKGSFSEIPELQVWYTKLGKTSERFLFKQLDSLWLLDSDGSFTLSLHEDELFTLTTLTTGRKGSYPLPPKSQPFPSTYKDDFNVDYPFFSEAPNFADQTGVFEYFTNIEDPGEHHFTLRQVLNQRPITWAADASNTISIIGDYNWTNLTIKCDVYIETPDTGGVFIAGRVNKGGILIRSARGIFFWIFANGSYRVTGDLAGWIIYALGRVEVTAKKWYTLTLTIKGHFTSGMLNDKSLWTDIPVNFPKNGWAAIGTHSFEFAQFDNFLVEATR
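Fluorogenic HMU-b-Gal hydrolysis (0.1 mM final, pH 5.2 citrate-phosphate with 1 mg/mL sodium taurocholate; carbonate stop buffer) measures mutant GALC activity after compound treatment of live 145M-Twi Twitcher brain cells stably carrying human GALC-G270D, with wild-type GALC line alongside; activation sought.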
B2AR arrestin ag = beta-arrestin recruitment by human beta2-adrenergic receptor ligands. P07550. HTLA Tango cells, beta-arrestin recruitment, luciferase luminescence, 18 h. Potency, µM (top dose mostly 46.1 µM), hits mostly activators. 44,000 tested, under 10 active. AID 1347077;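 further: potency means the concentration at half of the fitted maximal effect; 0% = DMSO and full agonism = EC100 isoproterenol or metaproterenol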
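First, Tango cells carrying beta2-AR and beta-arrestin fusions received compound up to 46 microM. After 18 hr at 37 degrees C, luciferase substrate was added for 15 minutes, then luminescence gave %Activity for curve fitting.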
PTAP-TSG101 blk = TSG101-PTAP interaction inhibition, HIV-1 budding. AID 1347069. 44,000 tested, under 10 active. Potency, µM (top dose mostly 115 µM), most hits filed as inhibitors. Fluorescence polarization, FITC-PTAP peptide/Tsg101, 20 min; further: potency means the concentration at half of the fitted maximal effect; 0% is about no effect
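Fluorescence polarization: Tsg101 binding domain (10 uM final) in 10 mM HEPES pH 7.5, 0.15 M NaCl, 0.01% Tween 20, 3 mM EDTA, 0.1 mM TCEP; compounds pinned; FITC-PTAP peptide 50 nM final; 20 min, r.t.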
GALK inhibitor = inhibitors of human galactokinase (GALK). recombinant GALK, Kinase-Glo ATP luminescence, 1 h. Potency, µM (doses to about 57.5 µM), for inactives: at the top dose activity, negative = inhibition, actives largely listed as inhibitors. 44,000 tested, under 10 active;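 further: plate controls were full GALK reaction for no effect and reaction lacking GALK for full effect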
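Reactions with and without enzyme served as controls. GALK at 5 nM phosphorylates 100 uM galactose using 35 uM ATP (HEPES pH 8.0, Mg2+) for 1 h at RT, with luminescence read 10 min after adding Kinase-Glo Plus.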
Starred values were filed as active, the others as inactive; ! = not active in a repeat; [ ] = dose if it differs, or a comment. Unless noted, the call rests on the fitted dose curve; in most records, active means well fitted curve in the direction sought with a large enough effect; inconclusive means small, poorly fitted or top-dose-only effect, or another doubt; inactive means no such curve, though single readings can be large; an effect the other way counts as inactive or inconclusive.

How did CC1=C(c2ccc(C(C)C)cc2)S(=O)(=O)N=C1N1CCC(C(=O)NCCc2ccco2)CC1 do in these assays?
DRV1 agonist: 64*; GALC G270D up: inactive; B2AR arrestin ag: inactive; PTAP-TSG101 blk: inactive; GALK inhibitor: 0%

Results for Cn1cc(-c2cc3n(n2)CCC(=O)N3CCCC(=O)Nc2ccccc2Cl)c2ccccc21 ?
DRV1 agonist: 60*; GALC G270D up: inactive; B2AR arrestin ag: inactive; PTAP-TSG101 blk: inactive; GALK inhibitor: -3%

What do the screens show for `CCOC(=O)c1ccc(NC(=O)CN2c3ccccc3S(=O)(=O)c3ccccc32)cc1`?
DRV1 agonist: -9; GALC G270D up: inactive; B2AR arrestin ag: inactive; PTAP-TSG101 blk: inactive; GALK inhibitor: -2%

How did Nc1nc(=O)n([C@@H]2O[C@H](CO)[C@@H](O)[C@@H]2F)cc1I do in these assays?
DRV1 agonist: -10; GALC G270D up: inactive

How did Cc1ccc(NC(=O)CN2C(=O)CCc3ccccc32)cc1C do in these assays?
DRV1 agonist: -3; GALC G270D up: inactive; B2AR arrestin ag: inactive; PTAP-TSG101 blk: inactive; GALK inhibitor: inconclusive

What do the screens show for `CCOc1ccc(CNC(=O)CCCn2c(=O)c3cccn3c3ccc(F)cc32)cc1`?
DRV1 agonist: -17; GALC G270D up: inactive; B2AR arrestin ag: inactive; PTAP-TSG101 blk: inactive; GALK inhibitor: -14%

What do the screens show for `Cc1ccc(C(=O)NCC(c2ccc3c(c2)OCO3)N2CCN(c3ccc(F)cc3)CC2)cc1` (stereo unspecified)?
DRV1 agonist: -32; GALC G270D up: inactive; B2AR arrestin ag: inactive; PTAP-TSG101 blk: inactive; GALK inhibitor: 0%

How did CCCC1(C)C(C#N)(C#N)C1(C#N)C#N do in these assays?
DRV1 agonist: -28

How did CNC(=O)CN1C(=O)COc2ccc(S(=O)(=O)N3CCC(C)CC3)cc21 do in these assays?
DRV1 agonist: -3; GALC G270D up: inactive; B2AR arrestin ag: inactive; PTAP-TSG101 blk: inactive; GALK inhibitor: -4%

What do the screens show for `O=C(COc1ccc(F)cc1)Nc1ccc2nc(SCC(=O)N3CCOCC3)sc2c1`?
DRV1 agonist: 21; GALC G270D up: inactive; B2AR arrestin ag: inactive; PTAP-TSG101 blk: inactive; GALK inhibitor: -5%

What do the screens show for `Cc1nn(Cc2noc(C(=O)NCc3cccc(F)c3)n2)c(C)c1Br`?
DRV1 agonist: 73*; GALC G270D up: inactive; B2AR arrestin ag: inactive; PTAP-TSG101 blk: inactive; GALK inhibitor: 2%

Results for COc1ccc(-c2noc(-c3ccc(N4CCN(C)CC4)c([N+](=O)[O-])c3)n2)cc1 ?
DRV1 agonist: 6; GALC G270D up: inactive; B2AR arrestin ag: inactive; PTAP-TSG101 blk: inactive; GALK inhibitor: -11%

How did CCSc1nc2c([nH]c3ccccc32)c(=O)n1-c1ccc(F)cc1 do in these assays?
DRV1 agonist: 79*; GALC G270D up: inactive; B2AR arrestin ag: inactive; PTAP-TSG101 blk: inactive; GALK inhibitor: 1%

What do the screens show for `CCOC(=O)c1c(NC(=O)c2ccc(S(=O)(=O)N3CCCC(C)C3)cc2)sc2c1CC(C)(C)NC2(C)C` (stereo unspecified)?
DRV1 agonist: 120*; GALC G270D up: inactive; B2AR arrestin ag: inactive; PTAP-TSG101 blk: inactive; GALK inhibitor: 0%

Results for CCOC(=O)c1ccc(N2C(=O)c3n[nH]c(-c4ccco4)c3C2c2cccc(O)c2)cc1 (stereo unspecified) ?
DRV1 agonist: 38; GALC G270D up: inactive; B2AR arrestin ag: inactive; PTAP-TSG101 blk: inactive; GALK inhibitor: 4%

What do the screens show for `CN(C)c1ccc(-c2nc(-c3ccccn3)no2)cc1[N+](=O)[O-]`?
DRV1 agonist: 76*; GALC G270D up: inactive; B2AR arrestin ag: inactive; PTAP-TSG101 blk: inactive; GALK inhibitor: -9%

How did CCC(=O)N1CCc2cc(S(=O)(=O)CCC(=O)N3CCN(c4cccc(C)c4)C(C)C3)ccc21 (stereo unspecified) do in these assays?
DRV1 agonist: 66*; GALC G270D up: inactive; B2AR arrestin ag: inactive; PTAP-TSG101 blk: inactive; GALK inhibitor: 8%

How did N#C/C(=C\c1ccc(-c2cc(Cl)ccc2Cl)o1)C(=O)Nc1cccc2ncccc12 do in these assays?
DRV1 agonist: 6

How did COc1ccc(-n2c(=O)c3ccc(C(=O)NCc4ccc(C)cc4)cc3n(CC(=O)Nc3ccc(F)cc3)c2=O)cc1 do in these assays?
DRV1 agonist: 94*; GALC G270D up: inactive; B2AR arrestin ag: inactive; PTAP-TSG101 blk: inactive; GALK inhibitor: 7%

What do the screens show for `O=C(Nc1ccc(O)c(-c2nc3ccccc3o2)c1)c1ccco1`?
DRV1 agonist: 84*; GALC G270D up: inactive; B2AR arrestin ag: inactive; PTAP-TSG101 blk: inactive; GALK inhibitor: -1%

What do the screens show for `COC(=O)c1ccc(C2Nc3c(C)cc(C)cc3C3C=CCC32)cc1` (stereo unspecified)?
DRV1 agonist: 79*; GALC G270D up: inactive; B2AR arrestin ag: inactive; PTAP-TSG101 blk: inactive; GALK inhibitor: 4%

What do the screens show for `Cc1ccc(NC(=O)c2c(NC(=O)C(F)(F)F)sc3c2CCCCC3)cc1`?
DRV1 agonist: 62*; GALC G270D up: inactive; B2AR arrestin ag: inactive; PTAP-TSG101 blk: inactive; GALK inhibitor: 0%

What do the screens show for `Cc1cc(NC(=O)c2ccco2)cc(-c2nc3ccccc3o2)c1O`?
DRV1 agonist: 27; GALC G270D up: inactive; B2AR arrestin ag: inactive; PTAP-TSG101 blk: inactive; GALK inhibitor: 9%

What do the screens show for `Cc1cccc(N(C)c2nc3ccc(C)cc3n3nnnc23)c1`?
DRV1 agonist: -24; B2AR arrestin ag: inactive; PTAP-TSG101 blk: inactive; GALK inhibitor: 5%

Results for Cc1ccc(-c2noc(-c3nnn(CC(=O)Nc4cc(C)cc(C)c4)c3N)n2)cc1 ?
DRV1 agonist: 0; GALC G270D up: inactive; B2AR arrestin ag: inactive; PTAP-TSG101 blk: inactive; GALK inhibitor: 1%

Results for C#CC(C)(CC)OC(=O)c1ccccc1C(=O)O (stereo unspecified) ?
DRV1 agonist: 37; GALC G270D up: inactive

What do the screens show for `CCCCN(CC)C(=O)c1c[nH]c2ccc(S(=O)(=O)N(C)c3ccc(Cl)cc3)cc2c1=O`?
DRV1 agonist: 91*; GALC G270D up: inactive; B2AR arrestin ag: inactive; PTAP-TSG101 blk: inactive; GALK inhibitor: 2%

How did COc1ccccc1NC(=O)CC1Sc2ccc(C(F)(F)F)cc2NC1=O (stereo unspecified) do in these assays?
DRV1 agonist: 64*; GALC G270D up: inactive; B2AR arrestin ag: inactive; PTAP-TSG101 blk: inactive; GALK inhibitor: 2%

Results for Cc1cc(OCC(=O)Nc2cnn(CCCC(=O)O)c2)ccc1Cl ?
DRV1 agonist: 82*; GALC G270D up: inactive; B2AR arrestin ag: inactive; PTAP-TSG101 blk: inactive; GALK inhibitor: -4%
